Bioassay records (PubChem BioAssay)
In the library only some 10% were active in any assay of this set; here they are far more common.
JMJD2A Tudor: qHTS Assay for Inhibitors of JMJD2A-Tudor Domain | Lysine-specific demethylase 4A (Homo sapiens), O75164 | AlphaScreen JMJD2A-Tudor / H3K4me3 peptide binding | Potency, µM (highest dose often 114 µM), usual class: inhibitors | hit rate 4.4% among 390,000; further: nearly all actives have a fitted effect of over 50% in size
HP1b binding inh: HTS for Inhibitors of HP1-beta Chromodomain Interactions with Methylated Histone Tails | AlphaScreen HP1-beta / biotin-H3K9me3 peptide binding | AID 540317, 2011 | Chromobox protein homolog 1 (Homo sapiens), P83916 | Potency, µM (doses to about 114 µM), actives largely listed as inhibitors | hit rate 0.56% among 390,000; further: nearly all actives have a fitted effect of over 70% in size
Target sequence (P83916 whole entry, looked up): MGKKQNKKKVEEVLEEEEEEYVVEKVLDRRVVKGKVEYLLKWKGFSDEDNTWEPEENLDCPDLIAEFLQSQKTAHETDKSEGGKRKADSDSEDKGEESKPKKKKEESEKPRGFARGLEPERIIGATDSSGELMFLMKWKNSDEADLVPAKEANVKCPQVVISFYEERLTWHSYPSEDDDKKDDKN
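HP1-beta protein (50 nM final) preincubated 30 min at room temperature with biotinylated H3(1-18)K9me3 peptide (50 nM) in PBS pH 7.4, 0.01% Tween-20, then compound added for 30 min. AlphaScreen streptavidin donor/nickel chelate acceptor beads (10 ug/mL final), 30 min dark, luminescence read.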
G9a inh: qHTS Assay for Inhibitors of Histone Lysine Methyltransferase G9a; Histone-lysine N-methyltransferase EHMT2 (Homo sapiens), Q96KQ7; G9a H3K9 monomethylation, AlphaScreen, 2 h; Potency, µM (top dose mostly 102 µM), actives largely listed as inhibitors; hit rate 8.8% among 350,000; AID 504332, 2011; further: nearly all actives have a fitted effect of over 75% in size
Target sequence (Q96KQ7 913-1193 limits assumed): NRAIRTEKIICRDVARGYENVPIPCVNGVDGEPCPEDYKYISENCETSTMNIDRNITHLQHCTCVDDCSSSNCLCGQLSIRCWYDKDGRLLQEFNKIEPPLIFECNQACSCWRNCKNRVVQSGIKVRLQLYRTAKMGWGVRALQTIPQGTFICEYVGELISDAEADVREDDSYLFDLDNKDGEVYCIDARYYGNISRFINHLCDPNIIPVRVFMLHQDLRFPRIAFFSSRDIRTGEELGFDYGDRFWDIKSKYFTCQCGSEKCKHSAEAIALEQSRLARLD
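Quantitative HTS format: methyltransferase activity on a biotin-tagged H3K9 peptide is measured by AlphaScreen, using a rabbit anti-monomethyl-H3K9 antibody with streptavidin donor and anti-IgG acceptor beads. Final levels are 20 nM enzyme, 500 nM peptide, 20 uM SAM; 2 h RT.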
CtBP-E1A inh: qHTS Assay for Inhibitors of the CtBP/E1A Interaction; activity change, % (test concentration not listed); AlphaScreen GST-E1A/His-CtBP binding, 1536-well; hits give low values; hit rate 0.49% among 340,000; AID 651724, 2012; in the data active means activity change below about -65%; inconclusive means mostly about -30% to -63%
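Steps: dispense buffer (Tris pH 8.0, NaCl 300 mM, TCEP 1 mM, BSA, Tween 20); add 5X protein mix (GST-E1A, His-CtBP, 125 nM each); pin 23 nL compound; 2 h at 37 °C, dark; add 5X beads (50 ug/mL); 1 h; read.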
BAZ2B block: qHTS Assay for Inhibitors of BAZ2B; AID 504333, 2011; Potency, µM (series often up to 114 µM), hits mostly inhibitors; Bromodomain adjacent to zinc finger domain protein 2B (Homo sapiens), Q9UIF8; AlphaScreen BAZ2B-H3K14Ac peptide displacement; hit rate 4.4% among 360,000; further: nearly all actives have a fitted effect of over 60% in size
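Protein-peptide AlphaScreen: BAZ2B 50 nM, b-H3K14Ac 50 nM, 1x PBS pH 7.4 + 0.01% Tween-20. Preincubation 30 min RT; cpd 30 min RT (top 110 uM); beads 20 min RT, light-protected.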
Six1-Eya2 inh: qHTS Assay for Inhibitors of the Six1/Eya2 Interaction; Homeobox protein SIX1 (Homo sapiens) + Protein phosphatase EYA2 (Homo sapiens), …; AlphaScreen GST-Six1/His-Eya2 binding, biochemical; hits give low values; activity change, % (no concentration beside the values); hit rate 0.56% among 360,000; in the data active means activity change below about -65%; inconclusive means mostly about -30% to -63%
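AlphaScreen with GST-Six1 and His-Eya2 (5X mix: 250 nM and 500 nM), glutathione donor and nickel acceptor beads; buffer 50 mM Tris pH 8.0, 300 mM NaCl, 1 mM TCEP; 1 h at 37 C in the dark.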
Of the large screens only hits and unclear results are named; the others gave an inactive call; ! = not confirmed by another sample. Unless noted, the call rests on the fitted dose curve; in most records, active means well fitted inhibition curve with a large enough effect; inconclusive means small, poorly fitted or top-dose-only effect; inactive means no such curve, though single readings can be large or run the other way.

Cc1ccc(N2CCN(/N=C/C3=C(N4CCOCC4)C(=C\c4ccccc4)/CC3)CC2)cc1	none
CCOC(=O)c1cc2sccc2n1CC(=O)Nc1ccc(OC)cc1OC	G9a inh 13µM
CCCCCC1CC(CC(=O)O)C(=O)O1 (stereo not given)	none
CC(CCc1ccco1)NC(=O)Nc1cccc(F)c1 (stereo not given)	G9a inh 50µM
S=c1[nH]nc(-c2cccnc2)n1C1CCCCC1	JMJD2A Tudor 5µM, G9a inh 20µM
CC(O)(c1ccc(F)c(F)c1)c1nc(-c2cc(F)cc(F)c2)cs1 (stereo not given)	none (no result: JMJD2A Tudor, HP1b binding inh, G9a inh, BAZ2B block)
Cc1[nH][nH]c(=O)c1C(c1c(C)[nH][nH]c1=O)c1cn(Cc2ccc(Cl)c(Cl)c2)c2ccccc12	JMJD2A Tudor 50µM, HP1b binding inh inconclusive, G9a inh 8.9µM, BAZ2B block 28µM
O=C(CCS(=O)(=O)c1ccc(Br)cc1)NCc1cccs1	JMJD2A Tudor 35µM, HP1b binding inh 50µM, G9a inh inconclusive, BAZ2B block 50µM
C/C(=C/Cc1c(O)cc2oc(C)cc(=O)c2c1O)COC1OC(CO)C(O)C(O)C1O (stereo not given)	none
COc1ccc(-c2ccn(-c3cccc(F)n3)n2)cc1	JMJD2A Tudor inconclusive, G9a inh 14µM
COc1cc(OC)c(NC(=O)CCCn2nc(C)c3c(C)n(-c4ccccc4)nc3c2=O)cc1Cl	none (no result: CtBP-E1A inh, Six1-Eya2 inh)
O=C(CSc1nc(-c2ccco2)cc(C(F)(F)F)n1)NCCN1CCOCC1	none
COCCCN(C(=S)NC(=O)C(C)(C)C)c1c(N)n(Cc2ccccc2)c(=O)[nH]c1=O	none
COc1ccc(Nc2cc(C(=O)NCCCN3CCN(C)CC3)c3ccccc3n2)cc1OC	G9a inh 3.5µM
Cc1ccc(-c2nnc(SCC(=O)Nc3cccnc3Cl)n2N)cc1	none (no result: G9a inh, CtBP-E1A inh, BAZ2B block)
O=C(CSS(=O)(=O)O)N1CCN(C(=O)c2ccoc2)CC1	G9a inh 20µM
CC(NCc1ccc(S(N)(=O)=O)cc1)C(=O)Nc1ccc([N+](=O)[O-])cc1Cl (stereo not given)	none
Cc1cnc(CN2CCCC(C(=O)c3ccc4c5c(cccc35)CC4)C2)[nH]1 (stereo not given)	JMJD2A Tudor 50µM, HP1b binding inh inconclusive, G9a inh inconclusive, BAZ2B block inconclusive
COC(=O)c1sccc1S(=O)(=O)N(CC(=O)NCc1ccc(F)cc1)c1ccc(C)c(C)c1	none (no result: CtBP-E1A inh, Six1-Eya2 inh)
O=C(O)Cc1cn(-c2ccccc2)nc1-c1ccccc1	none
CCS(=O)(=O)c1nc(NC(C)=O)n[nH]1	G9a inh 5.6µM, BAZ2B block 50µM
O=C(O)c1cc2c(s1)-c1ccccc1CC2	none
O=C(O)c1ccc(CNCc2ccccc2Cl)s1	none (no result: CtBP-E1A inh, Six1-Eya2 inh)
N#Cc1c(Cl)nc(SCc2ccccc2)nc1-c1ccccc1	BAZ2B block 79µM (no result: JMJD2A Tudor, HP1b binding inh, G9a inh, CtBP-E1A inh, Six1-Eya2 inh)
COc1ccc(C(=O)NNC(=O)CN2CCN(c3nc(-c4ccccc4)cs3)CC2)cc1	none
CCN(CC)c1ccc(-n2c(C)c(C(C)=O)c(C(C)=O)c2C)cc1	JMJD2A Tudor 89µM, HP1b binding inh inconclusive, G9a inh inconclusive (no result: BAZ2B block)
Cc1cc(OC(=O)c2ccco2)c(Sc2ccccc2[N+](=O)[O-])c(=O)o1	JMJD2A Tudor inconclusive, G9a inh 31.6µM, BAZ2B block inconclusive
O=C(O)C(O)C(O)C(O)C(O)C(=O)O (stereo not given)	none (no result: JMJD2A Tudor, HP1b binding inh, CtBP-E1A inh, BAZ2B block, Six1-Eya2 inh)
CC(=O)Nc1ccc(NC(=O)CSc2ccc3nnc(-c4cccnc4)n3n2)cc1	G9a inh 31.6µM
